activity, activity change, negative = inhibition and Potency data for 30 compounds are collected here from PubChem BioAssay (NCATS).

Active and inactive are the calls of the source. The call rests on the fitted dose curve.

Assay in all cases: Confirmatory Screen for Target Class Profiling of Small Molecule Inhibitors of Methyltransferases (AID 1745852); on activity change, negative = inhibition: on the % scale 0 is the no-effect control and ±100 the full control effect
Assay [1] has as its target Catechol O-methyltransferase (Homo sapiens) (UniProt P21964). The following applies: MTase-Glo luminescence, SAH detection, recombinant enzyme; measured here: COMT max response; stronger effect = lower value.
Assay [2] concerns the target Guanidinoacetate N-methyltransferase (Homo sapiens) (UniProt Q14353). The note with it: MTase-Glo luminescence, SAH detection, recombinant enzyme; activity change, negative = inhibition: at 57.3 µM (top of the series) unless noted; series mostly up to 57.3 µM.
The target of assay [3] is Nicotinamide N-methyltransferase (Homo sapiens) (UniProt P40261). The following applies: MTase-Glo luminescence, SAH detection, recombinant enzyme; measured here: NNMT max response; stronger effect = lower value.
In assay [4] the target is Phenylethanolamine N-methyltransferase (Homo sapiens) (UniProt P11086). The note with it: MTase-Glo luminescence, SAH detection, recombinant enzyme; measured here: PNMT max response; stronger effect = lower value.
Potency means the concentration at half of the fitted maximal effect.

Sequence of Phenylethanolamine N-methyltransferase (Homo sapiens) (P11086 whole entry, looked up): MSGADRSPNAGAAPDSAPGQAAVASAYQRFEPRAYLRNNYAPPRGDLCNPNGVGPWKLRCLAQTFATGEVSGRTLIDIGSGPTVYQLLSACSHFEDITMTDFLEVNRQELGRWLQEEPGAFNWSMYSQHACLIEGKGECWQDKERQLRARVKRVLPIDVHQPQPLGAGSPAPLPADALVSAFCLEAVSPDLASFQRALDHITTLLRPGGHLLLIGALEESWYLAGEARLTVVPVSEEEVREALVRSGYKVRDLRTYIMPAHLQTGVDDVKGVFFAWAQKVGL
Sequence of Nicotinamide N-methyltransferase (Homo sapiens) (P40261 whole entry, looked up): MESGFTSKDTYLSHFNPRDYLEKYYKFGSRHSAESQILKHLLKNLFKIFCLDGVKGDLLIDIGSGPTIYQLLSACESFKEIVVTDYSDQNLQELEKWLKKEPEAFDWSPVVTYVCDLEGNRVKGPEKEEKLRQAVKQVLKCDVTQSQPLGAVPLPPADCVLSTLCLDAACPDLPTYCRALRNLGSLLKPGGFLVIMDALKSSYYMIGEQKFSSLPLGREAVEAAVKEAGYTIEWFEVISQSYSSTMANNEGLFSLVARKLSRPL
Sequence of Catechol O-methyltransferase (Homo sapiens) (P21964 whole entry, looked up): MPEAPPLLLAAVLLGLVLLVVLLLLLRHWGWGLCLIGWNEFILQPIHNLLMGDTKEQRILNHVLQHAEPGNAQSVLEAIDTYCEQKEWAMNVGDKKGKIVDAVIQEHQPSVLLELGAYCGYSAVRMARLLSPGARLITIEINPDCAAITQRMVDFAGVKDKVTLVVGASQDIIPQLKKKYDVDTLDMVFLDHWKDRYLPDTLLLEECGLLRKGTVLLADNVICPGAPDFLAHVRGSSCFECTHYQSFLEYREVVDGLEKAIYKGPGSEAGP

`CC1CCCCN1CCNC(=O)CCc1nnc2n(Cc3ccc(F)cc3)c(=O)c3ccccc3n12` (stereo not given): the activity is 4.47% in assay [1], -9.89% in assay [3] and 0.568% in assay [4]. Besides, the activity change, negative = inhibition in assay [2] worked out at 0%.
With `O=c1c2ccccc2n2c(-c3cc(Cl)ccc3O)nnc2n1Cc1ccc(F)cc1`, the activity in assay [1] was -12.1%; in assay [3] it was -13.1%; in assay [4], -27.8%. In addition, the Potency in assay [2] was 27.1 µM (active).
Taken in the same sequence, the figures for `CC(=O)Nc1ccc2c(c1)C1C=CCC1C(c1ccccc1F)N2` (stereo not given) were -18.4%, -12.1%, -27.7% and 42.9 µM (active).
As for `Cc1ccc(CNC(=O)c2ccc3c(=O)[nH]c4c(C(=O)NC(C)C)sc(=S)n4c3c2)cc1`, the activity was -30.2% in assay [1], -65.3% in assay [3] and -17.2% in assay [4]. In addition, the activity change, negative = inhibition in assay [2] was -7.1%.
On the same counts, the results for `O=C(c1ccc(C(F)(F)F)cc1)N1CCCC(C(=O)N2CCC(c3nc4ccncc4[nH]3)CC2)C1` (stereo not given) are 9.15%, -28.9%, 9.23% and 6.72%.
On the same counts, the results for `CCOc1c(CN(C)C(=O)Cn2cccc(OC)c2=O)cccc1OC` are 0.499%, -3.91%, 0.0949% and -5.47%.
Taken in the same sequence, the figures for `CN(CCCNC(=O)Cn1ccc2cc(S(=O)(=O)N3CCCCC3)ccc21)C1CCCCC1` were 1.24%, -1.2%, 0.276% and 0.637%.
On to `CCOC(=O)CC1(NC(=O)N2CCn3cccc3C2Cc2ccccc2)CCCCC1` (stereo not given), for which the activity was 2.42% in assay [1], -6.48% in assay [3] and -4.39% in assay [4]. Moreover, in assay [2], the Potency entry was “inactive”.
Turning to `CCOC(=O)c1cccc(Nc2cc(C)nc3ccc(C)cc23)c1`, the activity was -4.58% in assay [1], -21.8% in assay [3] and -4.31% in assay [4]. Besides, the activity change, negative = inhibition in assay [2] is 0%.
On the same counts, the results for `CC1CCCCN1CCCNC(=O)c1cc2c(s1)CN(C1CCCC1)C2` (stereo not given) are 3.35%, 3.93%, 4.11% and 2.38%.
In the case of `O=C(CCc1nnc2n(CCc3ccccc3)c(=O)c3ccccc3n12)N1CCN(C2CCCCC2)CC1`, the activity in assay [1] was 0%; in assay [3], -47.4%; in assay [4] it was 0.426%. For the same compound, the activity change, negative = inhibition in assay [2] stood at 0%.
Turning to `Cc1cccc(-c2nnc3n(CCc4ccccc4)c(=O)c4ccccc4n23)c1`, the activity was -4.01% in assay [1], -11.5% in assay [3] and -10% in assay [4]. For the same compound, the Potency entry in assay [2] was “inactive”.
Take `COc1ccc(CCNC(=O)c2ccc3c(=O)nc4c(-c5ccccc5)n[nH]n4c3c2)cc1OC`: the activity was -11.8% in assay [1], -10.5% in assay [3] and -12.5% in assay [4]. In addition, the Potency in assay [2] is 0.0961 µM (active).
Consider `N#Cc1ccccc1-c1cc2c(ccn2Cc2ccncc2)c(N2CCOCC2)n1`, for which the activity in assay [1] was -6.69%; in assay [3] it was -6.24%; in assay [4], -4.65%. In assay [2], the activity change, negative = inhibition was -0.304% [at 85.7 µM].
Taken in the same sequence, the figures for `CC(C)CCn1c(=O)c2ccccc2n2c(CCC(=O)N3CCN(c4ccccc4F)CC3)nnc12` were 1.06%, -60.1%, -4.6% and 0%.
Taken in the same sequence, the figures for `CCC1Oc2ccc(NS(=O)(=O)c3ccc(Cl)cc3)cc2CN(Cc2ccc(F)cc2)C1=O` (stereo not given) were -6.43%, -24.1%, -6.42% and -14.3%.
On the same counts, the results for `c1ccc(CN2CCNc3cnc(Nc4ccc(N5CCOCC5)cc4)cc3C2)cc1` are -14.6%, -15%, -10.3% and -9.27% [at 85.7 µM].
`OCC1(Cc2ccccc2)CCCN(Cc2cn[nH]c2-c2ccc(F)cc2)C1` (stereo not given): the activity in assay [1] worked out at 5.88%; in assay [3] it was 0.855%; in assay [4] it was 5.69%. For the same compound, the activity change, negative = inhibition in assay [2] turned out to be 4.38%.
In the case of `Cn1nccc1-c1cc2c(cn1)CN(Cc1ccncc1)CCN2`, the activity in assay [1] is 1.75%; in assay [3] it was -4.82%; in assay [4], 0.453%. The activity change, negative = inhibition in assay [2] was found to be 1.99% [at 85.7 µM].
Taken in the same sequence, the figures for `O=C(c1ccc(Cl)cc1)N1CC2(CCN(CC3CC3)CC2)Cc2ccccc21` were -9.09%, -9.37%, -4.04% and -2.34%.
With `CCNc1nc2c(s1)C(c1cccc(F)c1)CC(=O)N2` (stereo not given), the activity was -12.6% in assay [1], -25% in assay [3] and -19.2% in assay [4]. Also, the Potency in assay [2] was 42.9 µM (active).
`COc1ccc2c(c1)C(CN1CCN(c3ccc4oc(C(=O)O)cc4c3Cl)CC1)=CC(C)(C)CO2`: the activity in assay [1] is -4.38%; in assay [3] it was -9.6%; in assay [4] it was 3.5%. Besides, the activity change, negative = inhibition in assay [2] was determined as 0.273%.
Taken in the same sequence, the figures for `c1ccc(-c2cc3c(cn2)NCCN(CC2CC2)C3)cc1` were 8.66%, 4.63%, 6.73% and 7.08% [at 114 µM].
On to `CN(CCCNC(=O)CCCc1nnc2n3nc(-c4ccccc4)nc3c3ccccc3n12)Cc1ccccc1`, for which the activity was 2.29% in assay [1], -6.15% in assay [3] and 3.41% in assay [4]. Also, the activity change, negative = inhibition in assay [2] amounted to 0%.
Taken in the same sequence, the figures for `C[S+](=O)([O-])N1CCC(Cn2ccc3c(N4CCOCC4)nc(-c4cccc5[nH]ncc45)cc32)CC1` were -13.4%, -5.17%, -54.3% and -3.16%.
Take `COc1ccc(S(=O)(=O)NC[C@H]2Cn3c(-c4ccc(Cl)cc4)cnc3CO2)cc1`: the activity is -8.66% in assay [1], -23.7% in assay [3] and -17.1% in assay [4]. Moreover, the activity change, negative = inhibition in assay [2] was -2.1% [at 85.7 µM].
Taken in the same sequence, the figures for `CCCC1c2cccn2CCN1C(=O)Nc1ccc(Br)c(C)c1` (stereo not given) were -4.66%, -7.57%, -6.57% and -2.02%.
Consider `CCN(CC)CCNC(=O)CCCc1nnc2n3nc(-c4ccccc4)nc3c3ccccc3n12`, for which the activity in assay [1] is -2.75%; in assay [3], -0.56%; in assay [4], -1.77%. The activity change, negative = inhibition in assay [2] amounted to 0.717%.
Taken in the same sequence, the figures for `Cc1nc2c3ccccc3n3c(CCCC(=O)NCCCN(C)Cc4ccccc4)nnc3n2n1` were -2.29%, -3.81%, -3.01% and 0%.
Consider `CC(C)CCn1c(=O)c2ccccc2n2c(CCC(=O)N3CCN(c4cccc(Cl)c4)CC3)nnc12`, for which the results for the activity in assay [1], in assay [3] and in assay [4] were 1.55%, -55.2% and -8.01%, respectively. The activity change, negative = inhibition in assay [2] turned out to be 1.8%.
